SMN2 splice up – qHTS Assay for Enhancers of SMN2 Splice Variant Expression; HEK293 SMN2-luciferase splicing reporter, luminescence, 30-36 h; AID 1458, 2008; Potency, µM (doses to about 46.1 µM), without a hit: at the highest dose activity change, positive = activation, hits mostly activators; hit rate 2.8% among 210,000; also: % of control where 0% means no effect; nearly all actives have a fitted effect of over 55% in size
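qHTS luciferase splicing reporter: luminescence rises when SMN2 exon 7 is included in transfected HEK293 cells. Compound exposure lasted 30-36 h at 37C, with 4.5 mM final sodium butyrate as control, followed by a ONE-Glo read.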
Luc counter – Counterscreen for Luciferase (Kinase-Glo TM) Inhibition. Luciferin 4-monooxygenase (Photuris pensylvanica), Q27757. Kinase-Glo luciferase, ATP luminescence, 8 min. Potency, µM (doses to about 38.3 µM), for the others: at the highest dose activity change, negative = inhibition, most hits filed as inhibitors. hit rate 0.28% among 200,000. AID 1379, 2008; also: % is scaled to controls: 0 for no effect and ±100 for the full control effect; nearly all actives have a fitted effect of over 60% in size
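Compound is pinned into ATP-containing buffer (10 uM ATP, imidazole pH 7.2, 7 mM MgCl2). Kinase-Glo luciferase reagent is then added. Light output is recorded following an 8-min room-temperature incubation.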
FLuc modulator – qHTS profiling assay for firefly luciferase inhibitor/activator using purifed enzyme and Km concentrations of substrates (counterscreen for miR-21 project) | Potency, µM (doses to about 57.5 µM), inactives show top-dose activity change, negative = inhibition, most hits filed as inhibitors | purified FLuc, Km substrates, luminescence inhibition | hit rate 6.9% among 360,000;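 also: plate controls were vehicle for no effect and reference inhibitor for full effect; nearly all actives have a fitted effect of over 55% in size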
Target sequence (P08659 whole entry, looked up): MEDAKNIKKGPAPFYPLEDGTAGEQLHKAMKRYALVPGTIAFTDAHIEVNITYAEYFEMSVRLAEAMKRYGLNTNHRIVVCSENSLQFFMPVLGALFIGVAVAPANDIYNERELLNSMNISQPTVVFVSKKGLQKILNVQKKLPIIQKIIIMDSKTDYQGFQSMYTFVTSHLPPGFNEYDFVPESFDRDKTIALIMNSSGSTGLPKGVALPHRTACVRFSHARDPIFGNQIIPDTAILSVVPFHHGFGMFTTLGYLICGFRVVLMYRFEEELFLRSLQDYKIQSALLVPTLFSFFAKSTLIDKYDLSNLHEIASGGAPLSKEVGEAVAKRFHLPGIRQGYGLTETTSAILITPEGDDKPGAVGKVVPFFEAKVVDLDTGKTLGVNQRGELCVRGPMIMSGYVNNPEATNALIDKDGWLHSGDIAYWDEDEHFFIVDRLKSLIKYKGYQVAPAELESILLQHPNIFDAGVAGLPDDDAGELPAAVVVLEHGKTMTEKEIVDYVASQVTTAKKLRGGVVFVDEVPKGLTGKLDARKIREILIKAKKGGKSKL
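Biochemical qHTS of compounds, final roughly 60 µM downward over six points, against 10 nM purified firefly luciferase using Km concentrations of substrates (10 uM D-luciferin, 10 uM ATP) in Tris acetate pH 7.5 buffer; luminescence output.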
NPC1 promoter act – qHTS Assay for NPC1 Promoter Activators; Potency, µM (doses to about 9.22 µM), inactives show top-dose activation, most hits filed as activators; AID 485313, 2010; hit rate 2.4% among 320,000; Huh7 NPC1 promoter luciferase reporter, 24 h; also: % of control where 0% means no effect; nearly all actives have a fitted effect of over 60% in size
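Luminescence read-out of NPC1 promoter-driven luciferase in stably transfected Huh7 cells; compounds delivered in DMSO and left 24 h at 37C, 5% CO2, qHTS titration format.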
Rab9 prom act – qHTS Assay for Rab9 Promoter Activators; Potency, µM (series often up to 9.22 µM), without a hit: at the top dose activation, negative = inhibition, usual class: activators; Huh7 Rab9 promoter-luciferase reporter, luminescence, 24 h; hit rate 2.8% among 320,000; AID 485297, 2010; also: % of control where 0% means no effect; nearly all actives have a fitted effect of over 60% in size
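Steps: seed 1500 Huh7 Rab9-luc cells per well, rest 2 h at 37 °C; add compound in DMSO; incubate 24 h; add luciferase reagent, 10 min ambient; read luminescence.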
ELG1 genotoxic – qHTS screen for small molecules that induce genotoxicity in human embryonic kidney (HEK293T) cells expressing luciferase-tagged ELG1; HEK293T ELG1-luciferase reporter, luminescence, 16 h; Potency, µM (titrated, usually from 46 µM), for the others: at the highest dose activity change, positive = activation, hits mostly activators; hit rate 1.3% among 330,000; AID 504466, 2011; also: % of control where 0% means no effect; nearly all actives have a fitted effect of over 60% in size
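16 hr compound incubation (37 °C, 5% CO2) of HEK293T cells carrying luciferase-tagged ELG1; luciferase then measured by ONE-Glo luminescence after 30 min at RT.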
Numbers without * were called inactive; [ ] = remark or other dose. In the library only some 7.5% were active in any assay of this set; here they are far more common. Calls follow the shape of the dose curve; as a rule, active = well fitted curve in the direction sought with a large enough effect; inconclusive = small, poorly fitted or top-dose-only effect, or another doubt; inactive = no such curve, though single readings can be large; an effect the other way counts as inactive or inconclusive. Potency is read from the fitted curve at half-maximal effect.

What do the screens show for `CCN(CC)c1ccc(NC(=O)C2=CC=CN3CCS(=O)(=O)N=C23)cc1`?
FLuc modulator: 3µM*; NPC1 promoter act: 17%; Rab9 prom act: inconclusive; ELG1 genotoxic: 12%

Results for O=C(/C=C/c1ccc(-c2ccccc2)cc1)NCc1cccnc1 ?
FLuc modulator: 7.6µM*; NPC1 promoter act: 21%; Rab9 prom act: 13%; ELG1 genotoxic: 2%

How did CNC(C)C#Cc1ccc2c(=O)c3c(OC)cccc3oc2c1 (stereo unspecified) do in these assays?
FLuc modulator: 24µM*; NPC1 promoter act: inconclusive; Rab9 prom act: inconclusive; ELG1 genotoxic: inconclusive

Results for CCOC(=O)c1ccc2nc(NC(=O)c3cccs3)sc2c1 ?
SMN2 splice up: 4µM*; Luc counter: -25%; FLuc modulator: 1.2µM*; NPC1 promoter act: 0.71µM*; Rab9 prom act: 0.5µM*; ELG1 genotoxic: inconclusive

What do the screens show for `CCc1nnc(NC(=O)c2ccc(Cl)nc2)s1`?
SMN2 splice up: 26%; Luc counter: -5%; FLuc modulator: 13µM*; NPC1 promoter act: 26%; Rab9 prom act: inconclusive; ELG1 genotoxic: inconclusive

Results for Cc1cc(NC(=O)c2cc3cccc([N+](=O)[O-])c3[nH]2)ccc1F ?
FLuc modulator: 5.4µM*; NPC1 promoter act: 2.5µM*; Rab9 prom act: 2.2µM*; ELG1 genotoxic: inconclusive

Results for Oc1ccccc1-c1nnc(COc2ccc(Cl)cc2Cl)o1 ?
SMN2 splice up: inconclusive; Luc counter: -3%; FLuc modulator: inconclusive; NPC1 promoter act: -1%; Rab9 prom act: 19%; ELG1 genotoxic: 13µM*

Results for Cc1cc(C2=NNC(=NCCc3ccccc3)SC2)c(C)n1CC1CCCO1 (stereo unspecified) ?
SMN2 splice up: -37%; Luc counter: -9%; FLuc modulator: 15µM*; NPC1 promoter act: 30%; Rab9 prom act: inconclusive; ELG1 genotoxic: 8%

Results for CCN1CCN(c2nc3c(S(=O)(=O)c4ccc(Br)cc4)nnn3c3ccsc23)CC1 ?
FLuc modulator: 4%

Results for Cc1ccccc1CN1CCc2cc([N+](=O)[O-])ccc21 ?
FLuc modulator: -6%; NPC1 promoter act: -4%; Rab9 prom act: -1%; ELG1 genotoxic: -5%

What do the screens show for `COc1ccc(/C=C/C(=O)Nc2ccccc2)cc1OC`?
SMN2 splice up: 13µM*; Luc counter: -1%; FLuc modulator: 13µM*; NPC1 promoter act: inconclusive; Rab9 prom act: 3.2µM*; ELG1 genotoxic: inconclusive

What do the screens show for `O=C(NCc1cccnc1)c1cn(-c2ccccc2)nc1-c1ccccc1`?
SMN2 splice up: 27%; Luc counter: -3%; FLuc modulator: 21µM*; NPC1 promoter act: 1%; Rab9 prom act: -9%; ELG1 genotoxic: -3%

What do the screens show for `COc1ccc2ccccc2c1/C=N/Nc1ccc(Cl)c(C(=O)O)c1`?
FLuc modulator: inconclusive; NPC1 promoter act: inconclusive; Rab9 prom act: inconclusive; ELG1 genotoxic: 11%

What do the screens show for `COc1cccc(C(=O)O/N=C(\C)c2cnccn2)c1`?
Luc counter: -5%; FLuc modulator: 5.4µM*; NPC1 promoter act: -6%; Rab9 prom act: -3%; ELG1 genotoxic: -4%

Results for COc1cccc(NC(=O)Cn2cnc3c(nc4n3CCCCC4)c2=O)c1 ?
FLuc modulator: -1%

What do the screens show for `O=C(COC(=O)c1cc(S(=O)(=O)N2CCOCC2)ccc1F)NCc1ccco1`?
FLuc modulator: 1%; NPC1 promoter act: -6%; Rab9 prom act: 4%; ELG1 genotoxic: 1%

Source: PubChem BioAssay (National Center for Advancing Translational Sciences (NCATS))
